Assay outcomes (PubChem)
Only some compounds are listed: those with a hit (about 1.5% of all), similar ones and a draw of the others.
Bcl-xL primary – inhibitors of human Bcl-xL; Q07817; GST-Bcl-xL / FITC-Bim BH3 peptide fluorescence polarization; inhibition, % at 10.9 µM; 0.7% of 320,000 active;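 active = inhibition above the mean of all tested compounds plus 3 SD, cutoff set per campaign, cut at about 30% in these data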;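 also: 0% = DMSO wells and 100% = unlabeled Bim-BH3 peptide competitor; inhibitors lower millipolarization by displacing the labeled peptide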
eLon inh – inhibitors of E. coli Lon protease; P0A9M0; purified E. coli Lon protease, fluorescence polarization; inhibition, % at 7.94 µM; 0.42% of 360,000 active; AID 602123; in the data active = inhibition above about 13%, passing the limit was not always enough;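 also: 0% = enzyme with probe and DMSO and 100% = no enzyme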
MEX-5 binding – C. elegans MEX-5 TCR-2 RNA binding activity; Q9XUB2; MEX-5/FITC-TCR2 RNA binding, fluorescence polarization; hits give low values; activity score (negative = inhibition of binding), % at 10 µM; 0.38% of 300,000 active;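 active = inhibition past about -25% in most replicates, and total fluorescence under double the plate's negative control median, limit read from the data; inconclusive = replicates evenly split on the limit, or fluorescence at least double controls; inactive = too little inhibition in most replicates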;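 also: 0% = DMSO and -100% = 5 µM competing unlabeled TCR2 RNA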
GLD-1 TGE inh – GLD-1-TGE RNA interaction inhibition (C. elegans); Q17339; purified GLD-1 + fluorescein TGE RNA, fluorescence polarization; inhibition, % at 5.96 µM; 0.44% of 320,000 active;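 active = percent inhibition above a per-plate cutoff, the plate mean of test compounds plus 3 SD, cut at about 30% in these data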;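 also: 0% = DMSO wells with GLD-1 and probe and 100% = wells lacking GLD-1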
Target sequence (Q17339 whole entry, looked up): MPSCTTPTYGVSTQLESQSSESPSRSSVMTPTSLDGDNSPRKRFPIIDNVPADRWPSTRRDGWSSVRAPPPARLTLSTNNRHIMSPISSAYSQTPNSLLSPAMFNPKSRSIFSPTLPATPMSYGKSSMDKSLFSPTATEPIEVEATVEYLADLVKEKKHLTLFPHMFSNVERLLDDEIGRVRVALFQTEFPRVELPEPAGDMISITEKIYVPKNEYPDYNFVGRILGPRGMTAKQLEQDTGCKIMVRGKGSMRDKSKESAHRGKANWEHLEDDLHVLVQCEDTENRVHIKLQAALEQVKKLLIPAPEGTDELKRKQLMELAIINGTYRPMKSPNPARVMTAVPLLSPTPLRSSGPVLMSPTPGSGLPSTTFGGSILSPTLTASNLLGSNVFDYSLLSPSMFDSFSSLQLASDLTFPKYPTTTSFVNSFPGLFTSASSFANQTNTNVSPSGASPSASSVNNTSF
EBV gp42 inh – inhibitors of Epstein-Barr virus glycoprotein 42; Fluorescence polarization binding assay, mP read-out; inhibition, % (tested at 21.74 µM); 0.42% of 220,000 active; AID 1085; in the data active = inhibition above about 50%
Target sequence (Q1HVG2 whole entry, looked up): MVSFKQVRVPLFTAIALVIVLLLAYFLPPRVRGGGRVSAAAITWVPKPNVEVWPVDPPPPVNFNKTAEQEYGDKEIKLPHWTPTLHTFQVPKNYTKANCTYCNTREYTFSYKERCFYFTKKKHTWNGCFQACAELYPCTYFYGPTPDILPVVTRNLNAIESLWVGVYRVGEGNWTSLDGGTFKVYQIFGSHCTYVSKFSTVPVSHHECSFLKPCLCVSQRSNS
MCL1-BIM inh – disrupts human MCL1 binding to BIM-BH3 peptide; Q07820; GST-MCL1 / FITC-Bim-BH3 fluorescence polarization; inhibition, % at 10.9 µM; 0.68% of 320,000 active; AID 2057;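 active = inhibition above the mean inhibition of all tested compounds plus 3 SD, set per campaign, cut at about 40% in these data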;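 also: 0% = DMSO wells and 100% = unlabeled Bim-BH3 peptide control; higher means more loss of mP so more displacement of Bim peptide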
Bcl-xL conf – Bcl-xL (human) inhibition, MCL1 counter-screen confirmation; AID 2166; GST-Bcl-xL / FITC-Bim BH3 peptide FP binding; inhibition, % at 10.9 µM; shares compounds with MCL1-BIM inh; 54% of 1,700 active;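 active = inhibition above a cutoff equal to the mean inhibition of all tested compounds plus 3 SD, cut at about 30% in these data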;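 also: 0% = DMSO wells and 100% = unlabeled Bim BH3 control peptide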
MCL1 BIM confirm – confirmation of human MCL1 and BIM-BH3 interaction inhibitors | shares compounds with MCL1-BIM inh | GST-MCL1 / FITC-Bim-BH3 fluorescence polarization | inhibition, % at 10.9 µM | 61% of 1,700 active | AID 2168;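 active = inhibition above the average of all tested compounds plus 3 SD, cut at about 40% in these data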;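 also: 0% = DMSO wells and 100% = unlabeled Bim-BH3 control peptide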
* marks the source's active call; other numbers are inactive results; u = inconclusive; x = not tested or not shown; + = active, no number.

SMILES | Bcl-xL primary | eLon inh | MEX-5 binding | GLD-1 TGE inh | EBV gp42 inh | MCL1-BIM inh | Bcl-xL conf | MCL1 BIM confirm
O=C1c2ccccc2-c2onc3ccc(Oc4ccccc4)c1c23 | 63* | -19 | -15 | 37* | -36 | 61* | 20 | 25
COC(=O)c1c(C(=O)OC)c2ccccn2c1C(=O)c1ccccc1 | 4 | -5 | 0 | 7 | x | -8 | x | x
Cc1ccc(S(C)(=O)=O)cc1C(=O)Nc1ccc(S(=O)(=O)Nc2nccs2)cc1 | 5 | -13 | x | 6 | x | 4 | x | x
Oc1ccccc1C=Nc1cccc2ccccc12 | 12 | 2 | 1 | 5 | x | 10 | x | x
COCCCN(C(=O)C(C)Oc1ccc(Br)cc1)c1c(N)n(Cc2ccccc2)c(=O)[nH]c1=O (configuration not stated) | -9 | -14 | -1 | 10 | x | -6 | x | x
CC(=O)NN1C(=O)/C(=C\c2ccc(Br)o2)SC1=S | 33* | 5 | -1 | 8 | -19 | 71* | 13 | 18
Cc1ccc(-c2cc(C(=O)Nc3ccccn3)c3ccccc3n2)o1 | 29 | 3 | -1 | 9 | 30 | 47* | 32* | 69*
COc1cc(NC(=O)c2noc3c2CCC3)c(OC)cc1Cl | 11 | 7 | -2 | 5 | -1 | 50* | 15 | 53*
COc1ccc2oc(C(=O)OCC(=O)N(C)C3CCS(=O)(=O)C3)c(C)c2c1 (configuration not stated) | -5 | 5 | -1 | 2 | x | -4 | x | x
CCCNC(=O)C(Cc1ccc(I)cc1)NC(=O)C1CC1 (configuration not stated) | 1 | -4 | x | 2 | x | 9 | x | x
COc1ccc(CNC(=O)C2CCC(=O)N(C3CCCCCC3)C2)c(OC)c1 (configuration not stated) | x | -8 | x | x | x | x | x | x
CCc1cccc2cc3c(N)c(C(=O)Nc4ccc(S(=O)(=O)N5CCCC5)cc4)sc3nc12 | 104* | -108 | -24 | 61* | 81* | 94* | 43* | 67*
Cc1ccc2[nH]c3c(c2c1)CN(C(=O)CN1CCN(c2ccccn2)CC1)CC3 | 66* | 3 | -10 | 38* | 15 | 58* | 13 | 15
CN1CCN(C2=Nc3c(Cl)cc(Cl)c4cccc2c34)CC1 | 75* | 12 | -7 | 40* | 63* | 80* | 82* | 110*
O=C(CN1CCOCC1)NNC(=S)Nc1ccc(Cl)cc1 | -1 | -11 | -2 | -7 | -17 | 55* | 15 | 20
C[C@@H]1CN([C@@H](C)CO)S(=O)(=O)c2ccc(Br)cc2O[C@H]1CN(C)Cc1ccccn1 | x | 0 | x | x | x | x | x | x
c1ccc(NC2=NCCN2CC2CCCCCC2)cc1 | 1 | -1 | x | -13 | x | -4 | x | x
Cc1cc(=O)oc(C)c1C(=O)Nc1ccc2ncccc2c1 | 100* | -6 | -19 | -27 | 72* | 97* | 79* | 82*
CCOC(=O)C1CCN(C(=O)c2ccc3c(c2)NC(=O)/C(=C/c2ccccc2)S3)CC1 | 11 | -6 | -7 | -1 | x | 5 | x | x
Clc1cccc2sc(N3CCCCC3)nc12 | 69* | 0 | -2 | 19 | -2 | 58* | 2 | 6
Cc1ccc(NC(=O)c2cc(C)nn2-c2ccccc2)cc1 | + | -3 | 0 | 161* | 4 | + | 12 | -1
COc1ccc(Cl)cc1N(CC(=O)N1CCC(C)CC1)S(C)(=O)=O | 1 | -8 | 2 | -3 | -7 | 65* | 11 | 17
CCCc1ccc2oc(C(=O)NCCc3nc(C(=O)OCC)cs3)c(C)c2c1 | x | -8 | -3 | x | x | x | x | x
Cc1ccc2[nH]c3c(c2c1)CN(C(=O)CN1CC(C)OC(C)C1)CC3 (configuration not stated) | 61* | -53 | x | -1 | 35 | 62* | 51* | 60*
Cc1ccc(/C=c2\sc3nc(-c4ccco4)nn3c2=O)o1 | 25 | -6 | -9 | -2 | 11 | 58* | 45* | 72*
SMILES | Bcl-xL primary | eLon inh | MEX-5 binding | GLD-1 TGE inh | EBV gp42 inh | MCL1-BIM inh | Bcl-xL conf | MCL1 BIM confirm
c1ccc(-c2nnc(CN3CCCc4ccccc43)o2)cc1 | 65* | -18 | -6 | -4 | -2 | 72* | 46* | 68*
Cc1ccc(-c2nn(-c3ccccc3)cc2/C=C2\SC(=S)N(CC(=O)O)C2=O)cc1 | 8 | -12 | 1 | -4 | 22 | 70* | 16 | 10
O=C(O)CN1C(=O)/C(=C/c2ccccc2Br)Oc2ccccc21 | 3 | -4 | 2 | 1 | x | 9 | x | x
Cc1ccc(S(=O)(=O)C(C#N)c2nc3ccccc3nc2N2CCCC2)cc1 (configuration not stated) | 83* | -11 | -4 | 57* | 91* | 75* | 64* | 63*
Cc1ccc2c(c1)C(=O)N1c3cc(C)c(C)cc3NC(=O)C1C(=O)N2 (configuration not stated) | x | -11 | x | x | x | x | x | x
CCOC(=O)c1c[nH]c2nc(C)ccc2c1=O | 78* | 15 | -47* | 61* | 46 | 85* | 70* | 89*
O=C(NC(=S)Nc1cccc2c(O)cccc12)c1ccccc1[N+](=O)[O-] | 31* | 4 | -3 | -2 | x | 48* | 27 | 27
CC1(C)CCN2CCC(C)(C)c3c(O)ccc1c32 | 141* | -145 | -15 | 77* | x | 170* | 29 | 25
COCCn1c(SCC(=O)N2CCCC2=O)nc2sc(C)c(C)c2c1=O | 1 | 5 | -1 | 2 | x | 76* | 6 | 18
CCCCCn1c(N)c(-c2nc3ccccc3s2)c2c([N+](=O)[O-])nn(CC)c(=O)c21 | 5 | -9 | 0 | 3 | -14 | 15 | x | x
Cc1cc(=O)oc2c3c4c(cc12)OCCN4CCC3 | 60* | -9 | -15 | -7 | 65* | 64* | 47* | 41*
COCCn1c(C)c(C)c(S(=O)(=O)c2ccccc2)c1N | 68* | 8 | 2 | 29 | x | 72* | 44* | 62*
